Each structure is given as a SMILES string. “And” between values parts separate entries of the source, which are not always exact repeats. Equal values may be shown once. Records with an inconclusive call do not appear. The source made the active and inactive calls. Unless noted, calls follow the shape of the dose curve; as a rule, active = well fitted inhibition curve with a large enough effect; inconclusive = small, poorly fitted or top-dose-only effect; inactive = flat fitted curve, though single readings scatter.

Assay [1] in a line: qHTS drug screen for cell cycle checkpoint inhibitors in PARPi-resistant BRCA-mutant ovarian cancer cell lines. (AID 1963452; calls by dose curve). The conditions noted are these: PEO1/OlaR viability, CellTiter-Glo luminescence, 96 h, stronger effect = lower value. An outline of the steps: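 PEO1, PEO4 and PEO1/OlaR ovarian cancer cells, 600 per well, exposed 96 h at 37C to a dilution series. Viability read by CellTiter-Glo luminescence, normalized to DMSO and empty wells; activity summarized as Z-AUC.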

Assay [2] can be described thus: qHTS for identification of novel therapeutic agents for treatment of microphthalmiaassociated transcription factor (MiT) renal cell carcinoma (RCC) (AID 1963991). The settings on record: CellTiter-Glo, 48 h, stronger effect = lower value. An outline of the steps:
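Three TFE3-fusion RCC cell lines (UOK109, UOK124, UOK145), 500 cells/well, were exposed to the 1912-compound MIPE 4.0 library for 48 hours at 37 C. Viability was read by CellTiter-Glo luminescence, normalised to DMSO (100%) and empty wells (0%), with 11-concentration curve fits.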
(In general: In qHTS, concentration-response curves come from the screen itself.)

Assay [3] can be described thus: qHTS profiling for inhibitors of Plasmodium falciparum proliferation (AID 504749).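 Also: 0% = DMSO vehicle and full inhibition = artemisinin control; nearly all actives have a fitted effect of over 60% in size.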 The conditions noted are these: P. falciparum in erythrocytes, SYBR Green DNA, 72 h. An outline of the steps:
(§1)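 SYBR Green fluorescence of parasite DNA, read after lysis and overnight dark incubation, measured growth over 72 h in erythrocyte culture at 0.3% parasitemia and 2.5% hematocrit. Data normalised to DMSO and 0.29 uM artemisinin, with plate-drift correction.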

In the next assay the test system is 3D7. Described as above. The conditions noted are these: P. falciparum in erythrocytes, SYBR Green DNA, 72 h; series mostly up to 28.7 µM. Put shortly:
as §1

The subject of another assay is 7G8. The assay is described as above. The conditions noted are these: P. falciparum in erythrocytes, SYBR Green DNA, 72 h; series mostly up to 28.7 µM. Put shortly:
as §1

A further assay has as its system AA1029. The description is as above. The conditions noted are these: P. falciparum in erythrocytes, SYBR Green DNA, 72 h; series mostly up to 28.7 µM. An outline of the steps:
as §1

The next assay has as its system AS120. The description is as above. The conditions noted are these: P. falciparum in erythrocytes, SYBR Green DNA, 72 h; series mostly up to 28.7 µM. Put shortly:
as §1

Where [4] appears, read: measured here: PEO1 parental Z-AUC.
The mark [5] stands for this setting: TFE3-RCC UOK109 viability, measured here: UOK109 Z-AUC.
[6] abbreviates: TFE3-RCC viability, measured here: UOK124 Z-AUC.
The mark [7] stands for this setting: TFE3-RCC viability, measured here: UOK145 Z-AUC.
Where [8] appears, read: at 28.7 µM (top of the series), parasite line A.
Where [9] appears, read: at 28.7 µM (top of the series), parasite line B.

As to `C[C@](N)(Cc1ccc(O)c(O)c1)C(=O)O`, the Z-AUC is 0.359 (inactive) in assay [1], 1.39 in assay [1] (setting [4]) and 1.22 in assay [1] (measured here: PEO4 Z-AUC). The z-score in assay [2] (setting [5]) was 0.112; in assay [2] (setting [6]) it was -0.114; in assay [2] (setting [7]), -0.0394. Besides, the activity, negative = inhibition is 5.92% (inactive) in assay [3] (setting [8]) and -9.27% (inactive) in assay [3] (setting [9]). For the same compound, the Potency entry in the assay with 3D7, in the assay with 7G8, in the assay with AA1029 and in the assay on AS120 was “inactive” each time.
As to `Cn1c(=O)c2[nH]cnc2n(C)c1=O`, the Z-AUC in assay [1] was 0.347 (inactive); in assay [1] (setting [4]), 0.72; in assay [1] (measured here: PEO4 Z-AUC), 0.784. Moreover, the results for the z-score in assay [2] (setting [5]), in assay [2] (setting [6]) and in assay [2] (setting [7]) were 1.09, 0.242 and 0.63, respectively. Further, the activity, negative = inhibition was 0.326% (inactive) in assay [3] (setting [8]) and 0.99% (inactive) in assay [3] (setting [9]). Further, the Potency entry in the assay with 3D7, in the assay with 7G8, in the assay with AA1029 and in the assay with AS120 was “inactive” throughout.
Take `CC1COc2c(N3CCN(C)CC3)c(F)cc3c(=O)c(C(=O)O)cn1c23` (configuration not stated): the Z-AUC in assay [1] was -0.369 (inactive); in assay [1] (setting [4]), 0.841; in assay [1] (measured here: PEO4 Z-AUC) it was -0.196.
For `Cc1ccc(-c2cc(C(F)(F)F)nn2-c2ccc(S(N)(=O)=O)cc2)cc1`, in that order: 1.19 (inactive), 0.566 and 1.1.
Consider `CN1C2CCC1CC(OC(=O)C(CO)c1ccccc1)C2` (configuration not stated), for which the figures for the Z-AUC in assay [1], in assay [1] (setting [4]) and in assay [1] (measured here: PEO4 Z-AUC) were 0.435 (inactive), 0.73 and -0.0914, respectively. Moreover, the results for the z-score in assay [2] (setting [5]), in assay [2] (setting [6]) and in assay [2] (setting [7]) were 0.361, 0.456 and 0.45, respectively.
As to `NCCCCCC(=O)O`, the results for the Z-AUC in assay [1], in assay [1] (setting [4]) and in assay [1] (measured here: PEO4 Z-AUC) were 1.55 (inactive), 1.11 and 1.26, respectively. Also, the z-score stood at 0.855 in assay [2] (setting [5]), 0.487 in assay [2] (setting [6]) and 0.828 in assay [2] (setting [7]). Moreover, the activity, negative = inhibition in assay [3] (at 12.8 µM (top of the series), parasite line A) was 3.43% (inactive); in assay [3] (at 12.8 µM (top of the series), parasite line B), 5.54% (inactive). Further, the Potency result in the assay with 3D7, in the assay on 7G8, in the assay with AA1029 and in the assay on AS120 was “inactive” each time.
Turning to `CC[N+](CC)(CC)CCOc1cccc(OCC[N+](CC)(CC)CC)c1OCC[N+](CC)(CC)CC`, the Z-AUC in assay [1] is 0.722 (inactive); in assay [1] (setting [4]), 0.846; in assay [1] (measured here: PEO4 Z-AUC), 0.666. Also, the z-score in assay [2] (setting [5]) was 0.0594; in assay [2] (setting [6]) it was 0.771; in assay [2] (setting [7]), -0.103. Further, the figures for the activity, negative = inhibition in assay [3] (setting [8]) and in assay [3] (setting [9]) were -0.0275% (inactive) and 10.3% (inactive), respectively. In addition, the Potency result in the assay on 3D7, in the assay with 7G8, in the assay with AA1029 and in the assay on AS120 was “inactive” in each case.
In the case of `NC(=O)OCC(COC(N)=O)c1ccccc1`, the Z-AUC in assay [1] was 0.532 (inactive); in assay [1] (setting [4]) it was 1.02; in assay [1] (measured here: PEO4 Z-AUC), 1.07. The z-score was 0.961 in assay [2] (setting [5]), 0.566 in assay [2] (setting [6]) and -0.0858 in assay [2] (setting [7]). In addition, the activity, negative = inhibition is 12.4% (inactive) in assay [3] (setting [8]) and 14.7% (inactive) in assay [3] (setting [9]). The Potency result in the assay with 3D7, in the assay with 7G8, in the assay with AA1029 and with AS120 was “inactive” each time.
With `O=C(C1CCCCC1)N1CC(=O)N2CCc3ccccc3C2C1` (configuration not stated), the Z-AUC in assay [1] was 1.17 (inactive); in assay [1] (setting [4]), 0.752; in assay [1] (measured here: PEO4 Z-AUC), 1.07. Besides, the figures for the z-score in assay [2] (setting [5]), in assay [2] (setting [6]) and in assay [2] (setting [7]) were -4.91, 0.786 and -3.49, respectively.
Consider `C[C@H]1c2cccc(O)c2C(O)=C2C(=O)[C@]3(O)C(O)=C(C(N)=O)C(=O)[C@@H](N(C)C)[C@@H]3[C@@H](O)[C@@H]21`, for which the Z-AUC was 0.309 (inactive) and -0.104 (inactive) in assay [1]; 0.47 and 0.545 in assay [1] (setting [4]); 0.542 and 0.724 in assay [1] (measured here: PEO4 Z-AUC).
`COc1ccc(C2CNC(=O)C2)cc1OC1CCCC1` (configuration not stated): the Z-AUC in assay [1] was -0.000894 (inactive); in assay [1] (setting [4]) it was 0.813; in assay [1] (measured here: PEO4 Z-AUC) it was 0.981. The z-score in assay [2] (setting [5]) turned out to be 0.4; in assay [2] (setting [6]), 0.743; in assay [2] (setting [7]), 0.539.

The values are drawn from PubChem BioAssay (NCATS).
